Inhibition data for 89 molecules are collected here from PubChem BioAssay AID485270 (The Scripps Research Institute Molecular Screening Center, 2010).

The whole screen tested about 330,000 compounds, of which about 5,800 (1.8%) were called active. The sample holds actives, similar compounds and a random draw of the others, so the mix is not that of the screen. Rule as the data show it: active = inhibition mostly above about 38% (no sharp cut-off); inactive = mostly below about 40%.

Sequence of Orexin/Hypocretin receptor type 1 (Homo sapiens) (O43613 whole entry, looked up): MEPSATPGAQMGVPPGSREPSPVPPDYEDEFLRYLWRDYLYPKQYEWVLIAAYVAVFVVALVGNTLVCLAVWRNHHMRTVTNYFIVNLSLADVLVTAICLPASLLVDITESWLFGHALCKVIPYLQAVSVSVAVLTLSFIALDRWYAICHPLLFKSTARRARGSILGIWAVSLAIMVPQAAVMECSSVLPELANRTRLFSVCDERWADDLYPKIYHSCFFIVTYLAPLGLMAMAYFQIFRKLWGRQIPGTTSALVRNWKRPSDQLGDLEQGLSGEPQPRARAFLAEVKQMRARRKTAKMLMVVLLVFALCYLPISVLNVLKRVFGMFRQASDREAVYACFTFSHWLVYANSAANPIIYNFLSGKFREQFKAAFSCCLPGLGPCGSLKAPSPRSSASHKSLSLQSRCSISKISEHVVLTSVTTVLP

The assay addresses Orexin/Hypocretin receptor type 1 (Homo sapiens) (UniProt O43613). The assay can be described thus: blocks the human orexin 1 receptor (AID 485270).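 Also: 0% = agonist challenge alone and 100% = reference antagonist.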 The conditions noted are these: OX1R-expressing cells, FRET antagonist read-out; at 6.6 µM; stronger effect = higher value.
What is called inhibition is the drop in the measured response relative to a control, in per cent. As to `O=C(c1ccc(S(=O)(=O)NCc2ccco2)cc1)N1CCN(c2ccccc2)CC1`, the inhibition was 11.5% (inactive).
The same measure for `COc1ccccc1NC(=O)CN(c1ccccc1OC)S(=O)(=O)c1ccccc1`: 75.8% (active); for `CC(C)n1cnc2c(NCc3ccccc3)cc(N[C@@H](CO)Cc3ccccc3)cc21`: 33.2% (inactive).
With `CCCCNc1c(-c2cccc(Sc3ccc(OC)cc3)c2)nc2ccccn12`, the inhibition was 32.8% (inactive).
The same measure for `COc1cccc(NC(=O)CN(C)C(=O)c2cc(C3CC3)nn2-c2ccccc2)c1`: 14% (inactive); for `O=C(CN1C(=O)S/C(=C\c2ccccc2F)C1=O)NCCCn1ccnc1`: 20.4% (inactive).
Take `CSc1nsc(NC(=O)Nc2ccccc2)n1`: the inhibition was 19.6% (inactive).
Regarding `COc1cnn(-c2ccc([N+](=O)[O-])cc2)c(=O)c1Cl`, the inhibition was 49.7% (active).
`CCCN(C(=O)CSc1nnc(N)s1)c1c(N)n(Cc2ccccc2)c(=O)[nH]c1=O`: the inhibition is 2.18% (inactive).
Consider `Cc1ccc2nsnc2c1S(=O)(=O)N1CCCC1C(=O)O` (centres undefined), for which the inhibition is 30.4% (inactive).
For the molecule `N#Cc1nc(-c2cccc3ccccc23)oc1N`, the inhibition is 71.4% (active).
In the case of `CC(C)C(NC(=O)c1c(F)cccc1F)C(=O)NNC(=O)c1ccccc1` (centres undefined), the inhibition was 2.8% (inactive).
The same measure for `CN(CC(=O)O)C(=O)c1ccccc1`: 11.7% (inactive); for `CCCCNS(=O)(=O)CCNCc1ccccc1OC`: 5.19% (inactive); for `CCN1/C(=C/c2ccc3ccc(C)cc3[n+]2CC)Sc2ccccc21`: 38.5% (inactive).
The same measure for `CCOc1ccc(CCNC(=O)C(CC)n2nc(C)n3c(cc4sccc43)c2=O)cc1OCC` (centres undefined): 92.1% (active).
For the molecule `O=C(OC1CCOC1=O)c1ccc(-c2nc3ccccc3s2)s1` (centres undefined), the inhibition was 119% (active).
Turning to `COc1ccc(C)cc1-n1nnnc1SCc1nc2ccccc2c(=O)[nH]1`, the inhibition was 35.5% (inactive).
The same measure for `CCCC/C(C)=N/NC(=O)NC1CCCCC1`: 10.5% (inactive).
`COc1ccc(/C=N/NC(=O)c2ccc3c(c2)OCCO3)c(OC)c1`: the inhibition is 22.9% (inactive).
Regarding `CC1(C)C/C(=N/Nc2ccc([N+](=O)[O-])cc2[N+](=O)[O-])C(C)(C)O1`, the inhibition was 7.54% (inactive).
The same measure for `O=C(COC(=O)c1cccc(Cl)c1)NC(=O)NCc1ccccc1`: 4.12% (inactive); for `O=C(O)CCC(=O)Nc1nc2ccc([N+](=O)[O-])cc2s1`: 78.8% (active); for `Cn1c(/C(C#N)=C2/CCCCCN2)nc2ccccc21`: 11.5% (inactive).
The same measure for `NS(=O)(=O)c1ccc(CCNC(=O)c2ccc([N+](=O)[O-])cc2[N+](=O)[O-])cc1`: 138% (active); for `COc1ccc2[nH]c(=O)c(CN(CC3CCCO3)C(=O)Nc3ccccc3)cc2c1` (centres undefined): 5.34% (inactive); for `CC(C)NC(=O)Nc1cccc2c1O[C@H](CN(C)S(=O)(=O)c1cccs1)[C@@H](C)CN([C@H](C)CO)C2=O`: -2.12% (inactive).
The same measure for `O=C(NCCN1C(=O)S/C(=C\c2cccnc2)C1=O)c1ccc(S(=O)(=O)N2CCCC2)cc1`: 41% (inactive).
`C=CCn1c(SCn2nnc3ccccc3c2=O)nnc1-c1ccc(Cl)cc1`: the inhibition is 25% (inactive).
The same measure for `CCn1c(O)c2ccc(C(=O)N=NC(=O)c3cccnc3)cc2c1O`: 52.5% (active).
In the case of `Cc1ccc(S(=O)(=O)N(C)c2ccc(OCC(=O)OCc3ccc(C#N)cc3)cc2)cc1`, the inhibition was 5.89% (inactive).
The same measure for `Cc1noc(C)c1CSCC(=O)Nc1nc2ccc(Oc3ccccc3)cc2s1`: 76% (active).
The same measure for `CCc1ccc(C(=O)N2CCN(S(=O)(=O)c3sc(C(=O)O)c(C)c3C(=O)O)CC2)cc1`: 0.64% (inactive).
For `CN1CCN(/N=C/c2ccc(C#N)cc2)CC1`, the inhibition was 37.9% (inactive).
`CC(C)(C)OC(=O)C[C@@H]1C/C=C\C[C@@H](CC(=O)N[C@H](CO)Cc2ccccc2)C(=O)NC[C@@H](c2ccccc2)OC1=O`: the inhibition is 8.95% (inactive).
The same measure for `Cc1cc2nc3c(=O)n(Cc4ccccc4)c(=O)[nH]c3nc2cc1N`: 14.8% (inactive); for `O=C(CSCc1ccccc1)Nc1ccccc1`: 4.92% (inactive).
Take `C=CCC[C@@H](Cc1ccc(F)cc1)C(=O)OC[C@@H](C)NC(=O)[C@H](CC=C)CC(=O)N(CCO)Cc1ccccc1`: the inhibition was 7.32% (inactive).
The same measure for `O=C(Nc1sc2c(c1-c1nc3ccccc3[nH]1)CCCC2)C1CC1`: 46.5% (active); for `CS(=O)(=O)c1ccc(C(=O)NNC(=O)c2cccs2)cc1`: 1.62% (inactive).
The same measure for `COc1ccc(NC(=O)C2COc3ccccc3O2)cc1` (centres undefined): 3.74% (inactive).
Consider `C/C(N)=C(/C#N)C(=O)COC(=O)c1cc(-c2cccc(Br)c2)nc2ccccc12`, for which the inhibition was 44.3% (inactive).
Take `COc1ccc(C(=O)c2c(C)oc3cc([N+](=O)[O-])c(O)c([N+](=O)[O-])c23)cc1`: the inhibition was 30.6% (inactive).
The same measure for `Cc1onc(-c2ccccc2Cl)c1C(=O)OCC(=O)c1ccccc1`: 21.4% (inactive).
As for `COc1cccc2sc3cc(NCC[C@@H]4CCCN4C)ccc3c(=O)c12`, the inhibition was 20.1% (inactive).
The same measure for `Cc1cccc(NC(=O)Nc2cccc(Oc3c(F)c(F)c(F)c(F)c3F)c2)c1`: 45.9% (active); for `CCOc1ccccc1Nc1ccc2nonc2c1[N+](=O)[O-]`: 20% (inactive).
The same measure for `O=C(/C=C/c1ccco1)Nc1ccc(Oc2ccccc2)cc1`: 62.7% (inactive); for `COc1ccc2[nH]c3c(c2c1)CCN1C(=O)C(CC(=O)NCCCN(C)C)C[C@H](C(=O)N2CCOCC2)[C@@]31CCC1CCCC1` (some centres undefined): -1.98% (inactive).
The same measure for `Cc1csc(=O)n1CC(=O)Nc1ccc(S(C)(=O)=O)cc1`: 7.39% (inactive); for `CC(C)=CCN1CCN(Cc2cc3ccccc3[nH]2)CC1CCO` (centres undefined): 7.38% (inactive).
With `C=CC[C@H](CC(=O)OC(C)(C)C)C(=O)OC[C@H]1CCCN1C(=O)[C@H](CC=C)CC(=O)N(CCO)Cc1ccccc1`, the inhibition was 2.54% (inactive).
For `Cc1ccnc(SCC(=O)Nc2cccc(S(=O)(=O)N3CCOCC3)c2)n1`, the inhibition is 5.6% (inactive).
Regarding `O=C(CN1C(=O)NC2(CCCC2)C1=O)Nc1cc(C(F)(F)F)ccc1N1CCOCC1`, the inhibition is 6.5% (inactive).
The same measure for `O=C(NCCc1ccco1)c1ccc(OCc2cn3ccccc3n2)cc1`: 8.69% (inactive).
For `CCN(CC)c1ccc(/C=N/NC(=O)CNC(=O)c2cccnc2)cc1`, the inhibition is 3.18% (inactive).
As for `CCOc1cc(/C=C(\C#N)c2nc(-c3cccs3)c(NC(C)=O)s2)ccc1O`, the inhibition was 65.7% (active).
The same measure for `CSc1ncccc1C(=O)NCC(c1ccco1)N1CCCCC1` (centres undefined): 1.61% (inactive); for `CC(C)(C)OC(=O)C[C@@H]1C/C=C\C[C@H](CC(=O)N[C@@H](CO)Cc2ccccc2)C(=O)N[C@H](Cc2ccccc2)COC1=O`: 4% (inactive).
As for `COc1cc(Cl)ccc1OCc1cc(C(=O)N(C)CCc2c(C)n[nH]c2C)no1`, the inhibition is 71.9% (active).
The same measure for `Cc1ccc(C(=O)NNC(=O)c2ccc3c(c2)OCCO3)cc1`: 8.1% (inactive).
For the molecule `COc1ccc2[nH]c3c(c2c1)CCN1C(=O)C(CC(=O)NCc2cccc(C(F)(F)F)c2)C[C@H](C(=O)N2CCOCC2)[C@@]31C` (some centres undefined), the inhibition is 13% (inactive).
The same measure for `N#C/C(=C\c1ccc(-c2cccc([N+](=O)[O-])c2)o1)C(=O)NCCN1CCOCC1`: 43.6% (inactive); for `O=C(COC(=O)c1ccco1)Nc1ccc(Cl)cn1`: 1.22% (inactive).
The same measure for `CC(C)Cc1nnc(NC(=O)CCc2ccccc2)s1`: -12.6% (inactive).
Take `O=C(CCS(=O)(=O)c1cccc2nsnc12)N1CCN(c2ccccc2F)CC1`: the inhibition was 73% (active).
For `Cc1noc(C)c1S(=O)(=O)N(C)C[C@H]1Oc2ccc(NC(=O)C3CCCCC3)cc2C(=O)N([C@H](C)CO)C[C@@H]1C`, the inhibition was 3.64% (inactive).
The same measure for `O=C(NCCN1CCOCC1)c1cc(-c2cccs2)nc2ccccc12`: 18.8% (inactive).
The same measure for `CCCOc1ccc(Cc2c(Cl)nc(SC)nc2NC)cc1`: 48.2% (active); for `O=c1[nH]c(-c2ccccc2)c(-c2ccccc2)[nH]1`: 8.25% (inactive).
In the case of `CC(C)CC1NC(=O)c2cc(Cl)ccc2-n2c1nc1ccccc1c2=O` (centres undefined), the inhibition was 4.11% (inactive).
`COc1ccc(-c2c(C#Cc3ccsc3)c3cc(-c4ccc(CN5CCOCC5)cc4)ccc3n2C)cc1`: the inhibition was 8.67% (inactive).
The same measure for `CC(=O)Nc1ccc(NC(=O)COC(=O)C2CCC(C(C)(C)C)CC2)cc1` (centres undefined): 7.49% (inactive); for `Cc1ccc(/C=C/C(=O)Nc2ccc([N+](=O)[O-])c(NC(=O)/C=C/c3ccc(C)o3)c2)o1`: 13.2% (inactive).
The same measure for `Cc1ccc(NC(=O)CSc2nn3c(=O)c(C)nnc3s2)cc1Cl`: 53.8% (active).
The same measure for `CC(NC(=O)c1ccccc1F)c1cccc2ccccc12` (centres undefined): 29.1% (inactive).
Consider `C#CCOCCOCCOCCNc1nc(N2CCN(C(=O)C([C@@H](C)O)n3cc([C@@H](N)CCCCN)nn3)CC2)nc(N2CCN(C(=O)[C@H](CCCCN)n3cc(CN)nn3)CC2)n1` (some centres undefined), for which the inhibition was 6.34% (inactive).
The same measure for `COc1ccc(C(=O)COC(=O)CN2C(=O)C3CC=CCC3C2=O)c(OC)c1` (centres undefined): 0.55% (inactive); for `C[C@@H]1CN([C@@H](C)CO)C(=O)c2cccc(NS(=O)(=O)c3ccc(F)cc3)c2O[C@H]1CN(C)C(=O)NC1CCCCC1`: 11.9% (inactive).
The same measure for `Cc1ccc(S(=O)(=O)N2[C@@H](c3cccc4ccccc34)C(C(=O)O)=C[C@H]2C(C)(C)C)cc1`: 46.2% (active); for `COc1cc(C(=O)NC2CCN(C)CC2)ccc1Nc1ncc2c(n1)N(C1CCC(O)CC1)CCC(=O)N2C` (centres undefined): 5.47% (inactive).
On to `Cc1ccc(C(=O)Nc2nnc(C3=COCCO3)o2)cc1C`, for which the inhibition was 9.95% (inactive).
The same measure for `CCC(=O)N(C)C(c1ccccc1Cl)c1nnnn1-c1c(C)cccc1C` (centres undefined): 74.2% (active); for `CSc1ccccc1OCc1cc(C(=O)N2C[C@H]3CC[C@H]2C3)no1`: 38.3% (inactive).
The same measure for `CCOc1cc(NC(=S)NCCCOC)c(OCC)cc1NC(=O)c1ccco1`: 11.1% (inactive).
For the molecule `Cc1cc(NC(=O)CSCC(=O)NC(C)c2ccccc2)no1` (centres undefined), the inhibition is -1.97% (inactive).
`Cn1nnnc1SCC(=O)Nc1sccc1C(N)=O`: the inhibition is -1.46% (inactive).
Consider `O=C(c1ccco1)N1CCN(C(=O)C2CCCN(S(=O)(=O)c3cccc4nsnc34)C2)CC1` (centres undefined), for which the inhibition is 59.8% (active).
The same measure for `COc1ccc(CNC(=O)CNC(=O)c2sc3ccccc3c2Cl)cc1OC`: 18.2% (inactive).
